In PMC4336329 (PLoS ONE, 2015):
Among all 310,000 compounds or so, about 2,200 (0.71%) showed an effect of 50% or more. The effect is printed as a negative number. Many of the other results were omitted from the sample, so strong results are more common in it than they were.

These compounds were tested against human ether-à-go-go-related gene (hERG) potassium channel (human, UniProt Q12809) (assay: primary screen, population patch clamp on CHO cells stably expressing hERG; higher = less effect of the substance).
Sequence of human ether-à-go-go-related gene (hERG) potassium channel (Q12809 whole entry, looked up): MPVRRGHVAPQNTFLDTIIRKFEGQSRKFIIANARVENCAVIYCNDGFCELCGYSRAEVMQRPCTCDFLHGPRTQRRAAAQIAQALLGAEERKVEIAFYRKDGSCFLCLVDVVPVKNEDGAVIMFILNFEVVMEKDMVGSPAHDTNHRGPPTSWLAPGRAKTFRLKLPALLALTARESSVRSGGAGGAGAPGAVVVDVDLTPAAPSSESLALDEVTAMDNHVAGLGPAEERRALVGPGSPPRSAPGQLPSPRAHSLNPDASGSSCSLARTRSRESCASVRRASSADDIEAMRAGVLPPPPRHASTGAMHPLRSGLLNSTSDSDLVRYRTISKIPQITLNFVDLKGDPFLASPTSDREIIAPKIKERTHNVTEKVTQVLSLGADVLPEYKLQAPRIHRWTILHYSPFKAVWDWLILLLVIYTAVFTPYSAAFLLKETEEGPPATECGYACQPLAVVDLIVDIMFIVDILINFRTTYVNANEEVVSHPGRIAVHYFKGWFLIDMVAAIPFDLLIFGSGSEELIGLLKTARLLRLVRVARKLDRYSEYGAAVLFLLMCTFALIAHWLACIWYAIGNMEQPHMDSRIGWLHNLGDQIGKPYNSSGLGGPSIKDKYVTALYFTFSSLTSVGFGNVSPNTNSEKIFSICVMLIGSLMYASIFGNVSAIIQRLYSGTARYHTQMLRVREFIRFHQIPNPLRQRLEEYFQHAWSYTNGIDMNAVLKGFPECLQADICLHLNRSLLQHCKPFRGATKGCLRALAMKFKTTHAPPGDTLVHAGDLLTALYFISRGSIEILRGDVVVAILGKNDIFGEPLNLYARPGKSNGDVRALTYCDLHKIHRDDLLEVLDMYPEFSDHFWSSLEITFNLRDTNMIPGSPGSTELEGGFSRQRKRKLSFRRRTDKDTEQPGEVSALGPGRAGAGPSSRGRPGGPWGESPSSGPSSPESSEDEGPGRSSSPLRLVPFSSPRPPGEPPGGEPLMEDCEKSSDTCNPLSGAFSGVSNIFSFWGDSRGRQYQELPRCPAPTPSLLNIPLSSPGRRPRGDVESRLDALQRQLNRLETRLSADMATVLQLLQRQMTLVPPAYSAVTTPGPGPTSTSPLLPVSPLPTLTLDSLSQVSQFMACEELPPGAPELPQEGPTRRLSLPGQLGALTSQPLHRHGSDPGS

| Compound | hERG current change (%, negative = inhibition) at 1uM |
| --- | --- |
| CN(C)C(=O)C1C2NC(=S)N(c3ccccc3)C1(C)Oc1ccccc12 (stereo not drawn) | 2.05% |
| CCOC(=O)C1(CCOc2ccccc2)CCN(C(=O)c2ccc(-n3cccn3)cc2)CC1 | -85.6% |
| Cc1nn(CC(=O)Nc2c(C)n(C)n(-c3ccccc3)c2=O)c(C)c1[N+](=O)[O-] | 8.99% |
| CCOc1cc(NC(=S)NCCCN2CCOCC2)c(OCC)cc1NC(=O)c1ccccc1 | 16.1% |
| CN1C[C@H](CNC(=O)OCc2ccccc2)C[C@@H]2c3cccc4c3c(cn4C)C[C@H]21 | -1.63% |
| O=C(NCc1ccccc1)N1CCC(n2cnc3cc(F)ccc32)CC1 | -56.6% |
| O=C(c1ccc2c(c1)OCO2)C1CCCN(Cc2c(F)cccc2Cl)C1 (stereo not drawn) | 0.9% |
| CN1C(=O)C2(C(C#N)=C(N)Oc3c2oc(CO)cc3=O)c2ccccc21 (stereo not drawn) | 12% |
| Cc1ccc(NC(=O)/C=C/c2ccc([N+](=O)[O-])s2)cc1 | 13.2% |
| CCCNC(=O)c1ccc(N2CC3CC(C2)c2cccc(=O)n2C3)c(NC(=O)Nc2ccc(CC)cc2)c1 (stereo not drawn) | -56.1% |
| CCN(CC)CCCN(C(=O)c1ccco1)c1nc(-c2ccc(C)cc2)cs1.Cl | -90.2% |
| COc1ccccc1N1CCN(S(=O)(=O)c2ccc(-c3cnc(C4CC4)o3)cc2)CC1 | 14% |
| COc1ccc(CCn2c(=N)c(C(=O)NCCN3CCOCC3)cc3c(=O)n4ccccc4nc32)cc1OC | 10.4% |
| COc1ccc(C(=O)C2CCCN(Cc3nc4ccccc4nc3C)C2)cc1OC (stereo not drawn) | -83.3% |
| CN(C(=O)c1ccncc1)c1nnc(-c2cccnc2)s1 | 12.8% |
| CCC(=O)Nc1ccc(NC(=S)NC(=O)/C=C/c2ccco2)cc1 | 6% |
| CC(=O)Nc1ccc(S(=O)(=O)Nc2ccc(-c3ccc4nnc(C)n4n3)cc2)cc1 | -3.52% |
| COc1ccc2nc(NC(=O)c3ccoc3C)sc2c1 | 17.6% |
| CCOc1ccc2nc(N3CCC(C(=O)N4CCN(c5ccccn5)CC4)CC3)sc2c1 | -17.4% |
| Cc1cccn2c(=O)c3cc(C(=O)NCCCOC(C)C)sc3nc12 | 9.15% |
| COc1ccc(/C=C/CN2CCC(Oc3ccc(C(=O)N4CCCCC4)cc3)CC2)cc1 | -15.6% |
| COc1ccc(N2C(=O)CC(NC34CC5CC(CC(C5)C3)C4)C2=O)c(OC)c1 (stereo not drawn) | 8.85% |
| CCN(CCn1cccn1)C(=O)c1cc(COc2ccc(F)c(F)c2)on1 | -27.1% |
| Brc1ccc2c(c1)OCCOCCOCCOCCOCCOCCO2 | -60% |
| COc1ccc(OC)c(NC(=O)CN2CCC(NC(=O)c3ccccc3C)CC2)c1 | -4.31% |
| CN(C)C1=NC[C@H](Cc2ccccc2)N1CCCC1CCCC1 | -56.8% |
| Cn1c(CCN2CCCCC2)nc2cc(NC(=O)COc3ccc(Cl)cc3)ccc21 | -89.6% |

| Compound | hERG current change (%, negative = inhibition) at 1uM |
| --- | --- |
| CCCc1cc(=O)oc2cc(C)cc(OCC(=O)NCc3ccncc3)c12 | -48% |
| O=C(NC1CC2CCC(C1)N2Cc1ccccc1)c1cccc(F)c1 (stereo not drawn) | -17.5% |
| Cc1ccc(Cn2c(=N)n(CC(O)COc3ccccc3)c3ccccc32)cc1.Cl (stereo not drawn) | -36.1% |
| O=C(OCc1ccc([N+](=O)[O-])cc1)C1CC(=O)N(CCc2ccccc2)C1 (stereo not drawn) | -56.3% |
| CCOC(=O)C1(CCc2ccccc2)CCN(Cc2cccc3c2OCO3)CC1 | -63.7% |
| COc1ccc(/C(C)=N/Nc2ccc(C(=O)O)cc2)cc1OC.O=S(=O)(O)O | 11.7% |
| CCC(=O)Nc1ccc(N2CCOCC2)c(S(=O)(=O)Nc2ccc(Cl)cc2)c1 | 11.9% |
| COc1ccc(OC)c(C(O)c2nc3ccccc3n2C(C)C)c1 (stereo not drawn) | 12.9% |
| COCCC(=O)N1CCC(Oc2ccc(C(=O)N(C)CCCC3CCCC3)cc2)CC1 | -1.26% |
| COc1ccc2cc(C(=O)C3CCCN(Cc4cccc(C)n4)C3)ccc2c1 (stereo not drawn) | 11.2% |
| Br.CC1(C(=O)CSc2n[nH]c(-c3ccccc3Cl)n2)CCC(=O)O1 (stereo not drawn) | 8.24% |
| O=C(COC(=O)CCS(=O)(=O)c1ccccc1)Nc1ccccc1 | 0.18% |
| CCc1ccc(CN2CCC(n3nccc3NC(=O)c3ccccc3)CC2)o1 | -6.11% |
| Cc1cc(OCC(=O)NCCCn2ccnc2)c2c(C)cc(=O)oc2c1 | 14.7% |
| COc1ccc(C2c3ccc4ccccc4c3Oc3ncn(CCN(C)C)c(=N)c32)cc1 (stereo not drawn) | -40.1% |
| COc1cccc(CNn2c(-c3cccc(C)c3)nc3ccccc3c2=O)c1 | 6.03% |
| CCOc1ccc(N(CC(=O)OC)S(=O)(=O)c2ccc(OC)c(OC)c2)cc1 | -0.463% |
| CCCCCCCC(=O)Nc1ccc(C(=O)N/N=C/c2cccc([N+](=O)[O-])c2)cc1 | 12.6% |
| COc1cccc(N2CCN(Cc3nc(N)nc(Nc4ccccc4OC)n3)CC2)c1 | 10.2% |
| Fc1ccc(-n2cc(CNCCc3ccccn3)c(-c3ccccc3Cl)n2)cc1 | -78.2% |
| Cc1ccc(NC(=S)NCCN(C2CCCCC2)C2CCCC2)cc1 | -10.5% |
| CCOC(=O)c1c(NC(=O)c2cc(CC(C)C)on2)sc(C(C)=O)c1C | 12.5% |
| CCn1c(Cn2nnc(-c3ccccc3)n2)nnc1SCC(=O)Nc1ccc(C(C)=O)cc1 | 5.63% |
| COc1cccc(N2CCN(Cc3nc(N)nc(Nc4ccccc4)n3)CC2)c1 | -31.9% |
| CN1C2CCC1CC(N(CCc1ccccc1)C(=O)c1ccc(Cl)cc1)C2.Cl (stereo not drawn) | -78.8% |
| CCN(CC)S(=O)(=O)c1cc(NC(=O)C(C)N2CCc3ccccc32)ccc1C (stereo not drawn) | 9.99% |
| Cc1ccc(S(=O)(=O)N2CCCC2CNC(=O)C(=O)NCCN2CCOCC2)cc1 (stereo not drawn) | 16.8% |
